This is an account of results in PubChem BioAssay (NCATS).

Test [1] is described as follows: Cell Viability - LYMP2-020 (AID 986).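 Note: series mostly up to about 92 µM; cells exposed to compound for 24 h at 37 °C; plate controls were DMSO only for no effect and tetraoctylammonium bromide at 92 µM for full effect; nearly all actives have a fitted effect of over 55% in size.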 The method, boiled down:
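Seed 2500 cells per well and incubate 5 hr at 37 C. Add compounds at a concentration series and incubate 24 hr at 37 C. Add CellTiter-Glo, wait 30 min at RT, read luminescence, and fit a Hill curve for AC50.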

Test [2] is described as follows: Cell Viability - LYMP2-022 (AID 987).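 Note: 0% = DMSO alone and full effect = tetraoctylammonium bromide at 92 µM; nearly all actives have a fitted effect of over 55% in size.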 The method, boiled down: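 Cells were seeded at 2500 per well, rested 5 hr at 37 C, and treated with titrated compounds for 24 hr at 37 C. Cellular ATP was then quantified by luciferase luminescence, and AC50 values were derived from Hill-modelled concentration-response curves.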
A short description of test [3]: Cell Viability - LYMP2-024 (AID 988).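 Note: plate controls were DMSO only for no effect and 92 µM tetraoctylammonium bromide for full effect; nearly all actives have a fitted effect of over 60% in size.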 The method, boiled down:
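qHTS cytotoxicity, human lymphoblastoid line, complete medium; 24 h cpd treatment, 37 C; CellTiter-Glo ATP luminescence readout; tetraoctylammonium bromide positive control; AC50 via Hill fit.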

A short description of test [4]: Cell Viability - LYMP2-026 (AID 989).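 Note: cells exposed to compound for 24 h at 37 °C; % is set by controls: 0 for no effect and ±100 for the full control effect; nearly all actives have a fitted effect of over 50% in size.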 In outline:
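Cells are seeded at 2500 per well and held 5 hr at 37 C. Compounds are added in concentration series for 24 hr, then CellTiter-Glo reagent is applied and luminescence read.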

Test [5] can be described thus: Cell Viability - LYMP1-002 - Assay at 24 hr (AID 993). Note: % is set by controls: 0 for no effect and ±100 for the full control effect. In outline:
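Acute toxicity is measured as concentration-dependent loss of cellular ATP in a human lymphoblastoid line (Coriell LYMP1-002) after 24 h treatment in complete medium. ATP is quantified by luciferase luminescence and AC50 derived by Hill modelling.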

The nature of test [6]: Cell Viability - LYMP1-002 - Assay at 40 hr (AID 994).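 Note: 0% = DMSO only and full inhibition = 92 µM tetraoctylammonium bromide; nearly all actives have a fitted effect of over 60% in size.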 The method, boiled down: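 Cells are plated at 2500 per well and rested 5 hr at 37 C. Compounds are added and incubated 40 hr at 37 C. CellTiter-Glo reagent is added for 30 min at room temperature before luminescence is read.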
A short description of test [7]: qHTS Assay for Identification of Small Molecule Inducers of Hypoxia Response (AID 2120; active = well fitted curve in the direction sought with a large enough effect in the signal ratio, with a control signal flat, not every such curve was filed as active; the % refers to the signal ratio; note: 0% is about no effect). The method, boiled down:
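Cell-based qHTS for reporter induction: hypoxia response element controlled beta-lactamase in ME-180 cells. Compounds incubated 17 h at 37 degrees C; activity from blue/green (460/530 nm) ratio, inducers ranked by AC50.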
Background: Quantitative high-throughput screening tests each substance at several concentrations.

For test [8], the target named is Glucocorticoid receptor (Homo sapiens) (UniProt P04150). In words: qHTS assay for small molecule agonists of glucocorticoid receptor signaling (AID 588532; active = well fitted curve in the direction sought with a large enough effect in the signal ratio, with a control signal flat; the % refers to the signal ratio;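 note: 100% = dexamethasone at 0.1 µM and 0% = DMSO only wells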). To be noted: HeLa MMTV-bla, beta-lactamase ratio, agonist, 18 h; stronger effect = higher value; percent of dexamethasone control, DMSO zero. In outline:
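MMTV-bla HeLa, beta-lactamase reporter; medium with 1% charcoal/dextran-stripped FBS; cpds up to 92 uM, 18 h, 37 C; CCF4 readout 460/530 nm; Hill fit → EC50, efficacy vs 0.1 uM dexamethasone = 100%.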

The nature of test [9]: qHTS assay for small molecule antagonists of peroxisome proliferator-activated receptor delta signaling (AID 588535; active = well fitted inhibition curve with a large enough effect in the signal ratio, with a control signal flat, not every such curve was filed as active; the % refers to the signal ratio;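 for max response: cells co-treated with a PPAR-delta agonist as stimulator during compound exposure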). To be noted: HEK293T PPARd-UAS-bla, beta-lactamase FRET ratio, 18 h; 460 nm channel. In outline:
(§1)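 Inhibition of PPAR-delta response element-driven beta-lactamase expression is measured in HEK293T cells exposed to a compound titration series for 18 hrs at 37 C. Half-maximal inhibition comes from Hill equation fitting.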

In test [10] the target is Peroxisome proliferator-activated receptor delta (Homo sapiens) (UniProt Q03181). Described as above. The method, boiled down: as §1
Test [11] concerns the target Peroxisome proliferator-activated receptor gamma (Homo sapiens) (UniProt P37231). Put plainly: qHTS assay for small molecule agonists of peroxisome proliferator-activated receptor gamma signaling (AID 588536; active = well fitted curve in the direction sought with a large enough effect in the signal ratio, with a control signal flat, not every such curve was filed as active; the % refers to the signal ratio;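 note: 0% = DMSO basal wells and 100% = rosiglitazone at 2 µM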). The method, boiled down: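 This is an agonist-mode beta-lactamase reporter assay in HEK293 PPAR-gamma-UAS-bla cells with 1% charcoal/dextran FBS. Compound titrations ran 16 h at 37 C before CCF4 detection. EC50 and efficacy are Hill fits scaled to 2 uM rosiglitazone (100%) and DMSO basal.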

Test [12] deals with Vitamin D3 receptor (Homo sapiens) (UniProt P11473). Put plainly: qHTS assay for small molecule antagonists of vitamin D receptor signaling (AID 588541; calls by dose curve;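 note: receptor activated by calcitriol during compound treatment; series mostly up to about 77 µM; % is set by controls: 0 for no effect and ±100 for the full control effect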). In outline:
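VDR-UAS-bla HEK293T cells (2000/well, 2% charcoal-stripped FBS) were treated with titrated compounds plus 1-alpha,25-dihydroxyvitamin D3 (50 nM or 3 nM final) for 16 h at 37 C. CCF4 beta-lactamase fluorescence was read; Hill fits gave IC50.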

For test [13] the target is unchanged. Put plainly: qHTS assay for small molecule agonists of vitamin D receptor signaling (AID 588543; calls by dose curve;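 note: 0% = DMSO basal and 100% = reference agonist control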). The method, boiled down:
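β-lactamase reporter, VDR-UAS-bla HEK293T, agonist mode. Cells plated 5 h at 37 °C, compound titration 16 h at 37 °C, CCF4 dye 2 h RT, ratio 460/530 nm. Hill fit → EC50, efficacy vs 50 nM 1α,25-(OH)2D3.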

The target in test [14] is Glucocorticoid receptor (Homo sapiens) (UniProt P04150). In words: qHTS assay for small molecule antagonists of glucocorticoid receptor signaling (AID 588533; active = well fitted inhibition curve with a large enough effect in the signal ratio, with a control signal flat, not every such curve was filed as active; the % refers to the signal ratio;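 note: cells stimulated with 2 nM dexamethasone as agonist; % is set by controls: 0 for no effect and ±100 for the full control effect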). In outline: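 Antagonist-mode qHTS: compound titrations added to GRE-bla HeLa cells, then dexamethasone 2 nM final; 18 h, 37 C. CCF4 FRET fluorescence normalized to dexamethasone and DMSO; IC50 from Hill fit.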

The target of test [15] is Peroxisome proliferator-activated receptor gamma (Homo sapiens) (UniProt P37231). Put plainly: qHTS assay for small molecule antagonists of peroxisome proliferator-activated receptor gamma signaling (AID 588537; active = well fitted inhibition curve with a large enough effect in the signal ratio, with a control signal flat, not every such curve was filed as active; the % refers to the signal ratio;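 note: reporter cells co-stimulated with 50 nM rosiglitazone agonist during compound treatment; % of control where 0% means no effect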). The method, boiled down: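 Compounds are tested as concentration series for inhibition of rosiglitazone-driven (50 nM) reporter expression in GeneBLAzer PPAR-gamma-UAS-bla HEK293 cells. After 16 h at 37 C, CCF4 substrate is added for 2 h at room temperature and blue/green fluorescence is measured.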

Values joined by “and” are separate entries in the source; they are usually repeats but may differ in a detail not shown here. Equal entries are not always repeated. Inconclusive results are not listed. Active and inactive are the calls of the source. Unless noted, calls come from the whole dose curve; as a rule, active = well fitted cell-killing curve with a large enough effect; inconclusive = small, poorly fitted or top-dose-only effect; inactive = flat fitted curve, though single readings scatter.

Vitamin D3 receptor (Homo sapiens), sequence (P11473 whole entry, looked up): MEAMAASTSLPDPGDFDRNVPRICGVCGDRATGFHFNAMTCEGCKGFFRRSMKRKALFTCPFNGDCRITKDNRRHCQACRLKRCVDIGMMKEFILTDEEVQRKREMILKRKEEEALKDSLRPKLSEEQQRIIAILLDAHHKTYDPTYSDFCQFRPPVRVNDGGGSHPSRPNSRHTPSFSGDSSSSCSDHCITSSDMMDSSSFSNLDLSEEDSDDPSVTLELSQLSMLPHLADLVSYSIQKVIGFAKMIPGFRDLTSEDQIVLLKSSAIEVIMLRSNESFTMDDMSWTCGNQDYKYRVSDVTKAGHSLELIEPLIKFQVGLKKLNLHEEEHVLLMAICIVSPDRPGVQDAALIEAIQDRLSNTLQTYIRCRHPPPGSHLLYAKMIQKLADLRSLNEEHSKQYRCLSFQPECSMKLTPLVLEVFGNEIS
Peroxisome proliferator-activated receptor delta (Homo sapiens), sequence (Q03181 whole entry, looked up): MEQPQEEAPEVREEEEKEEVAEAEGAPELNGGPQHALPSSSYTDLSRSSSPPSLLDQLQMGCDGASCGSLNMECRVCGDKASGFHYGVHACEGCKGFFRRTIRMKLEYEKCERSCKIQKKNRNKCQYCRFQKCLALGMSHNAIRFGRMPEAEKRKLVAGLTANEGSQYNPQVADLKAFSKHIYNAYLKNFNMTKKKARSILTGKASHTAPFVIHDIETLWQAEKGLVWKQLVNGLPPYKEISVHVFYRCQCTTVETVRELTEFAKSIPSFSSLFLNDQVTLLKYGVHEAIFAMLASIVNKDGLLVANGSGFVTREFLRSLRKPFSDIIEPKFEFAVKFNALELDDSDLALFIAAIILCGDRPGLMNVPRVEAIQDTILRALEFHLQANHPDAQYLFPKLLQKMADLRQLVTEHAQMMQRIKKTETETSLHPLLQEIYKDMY
Glucocorticoid receptor (Homo sapiens), sequence (P04150 whole entry, looked up): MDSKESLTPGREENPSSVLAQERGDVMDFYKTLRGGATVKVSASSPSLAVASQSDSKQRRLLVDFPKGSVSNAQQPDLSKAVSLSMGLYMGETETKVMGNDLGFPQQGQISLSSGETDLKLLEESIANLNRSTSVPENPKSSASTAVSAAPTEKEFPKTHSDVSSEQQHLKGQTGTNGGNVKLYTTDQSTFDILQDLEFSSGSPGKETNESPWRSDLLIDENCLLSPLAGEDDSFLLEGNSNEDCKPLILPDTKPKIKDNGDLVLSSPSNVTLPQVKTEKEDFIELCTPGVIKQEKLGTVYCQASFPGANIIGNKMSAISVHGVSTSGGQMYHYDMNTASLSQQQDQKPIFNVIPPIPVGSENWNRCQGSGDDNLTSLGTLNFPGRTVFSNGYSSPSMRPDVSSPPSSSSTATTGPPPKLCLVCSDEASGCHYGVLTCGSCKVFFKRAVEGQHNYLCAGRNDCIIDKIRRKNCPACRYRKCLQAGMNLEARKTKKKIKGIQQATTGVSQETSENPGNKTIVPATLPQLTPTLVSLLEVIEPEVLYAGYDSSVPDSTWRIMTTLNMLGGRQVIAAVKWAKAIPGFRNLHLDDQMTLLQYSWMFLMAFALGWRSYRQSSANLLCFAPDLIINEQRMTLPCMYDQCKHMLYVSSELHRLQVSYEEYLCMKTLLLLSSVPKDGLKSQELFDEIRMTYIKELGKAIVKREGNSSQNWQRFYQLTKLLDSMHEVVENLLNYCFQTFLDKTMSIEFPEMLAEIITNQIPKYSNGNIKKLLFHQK
Peroxisome proliferator-activated receptor gamma (Homo sapiens), sequence (P37231 whole entry, looked up): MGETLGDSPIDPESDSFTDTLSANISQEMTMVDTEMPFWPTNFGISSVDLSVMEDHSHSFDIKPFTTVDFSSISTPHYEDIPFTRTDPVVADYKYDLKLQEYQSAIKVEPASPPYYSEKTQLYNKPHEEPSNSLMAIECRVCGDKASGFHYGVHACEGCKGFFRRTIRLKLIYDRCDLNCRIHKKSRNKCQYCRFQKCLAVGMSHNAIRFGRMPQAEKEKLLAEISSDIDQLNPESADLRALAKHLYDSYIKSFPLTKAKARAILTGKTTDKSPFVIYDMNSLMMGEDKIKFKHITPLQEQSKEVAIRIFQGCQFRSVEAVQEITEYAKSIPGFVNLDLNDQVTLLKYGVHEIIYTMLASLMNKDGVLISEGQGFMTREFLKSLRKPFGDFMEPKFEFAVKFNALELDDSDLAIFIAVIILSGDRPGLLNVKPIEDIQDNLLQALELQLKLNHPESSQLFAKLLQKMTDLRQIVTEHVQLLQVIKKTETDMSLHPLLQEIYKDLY

On to `CC(O)COC(C)(C)C` (stereo not given), for which the Potency result in test [1], in [2], in test [3], in [5], in [6] and in [10] was “inactive” in each case. Besides, the outcome in test [4], in [7], in test [11], in test [12] and in [13] was inactive. Moreover, in [8], the activation was -7.34% (inactive). Besides, the max response in test [9] is -1.74%.

`Cc1ccc2c(c1[N+](=O)[O-])C(=O)c1ccccc1C2=O`: the Potency result in [1], in [2], in test [5] and in test [6] was “inactive” each time. Also, the compound was called inactive in [4], in [7], in test [11], in test [12] and in test [13].

`Cc1cc(C2(c3cc(C)c(O)cc3C)OS(=O)(=O)c3ccccc32)c(C)cc1O`: the Potency result in test [1], in [2], in test [3], in test [5] and in test [6] was “inactive” in each case. The result in test [4], in test [7], in test [14] and in [11] was inactive. The activation in [8] is 3.46% (inactive).

`CCCCOCCOCCSC#N`: the Potency entry in test [1], in test [2], in test [3], in [5] and in test [6] was “inactive” each time. Further, the result in test [7], in test [14], in test [11], in test [12] and in test [13] was inactive. For the same compound, the max response in [9] was 34.7%.

On to `CC(C)(C)OCC1CO1` (stereo not given), for which the Potency entry in test [1], in [3], in test [5] and in test [6] was “inactive” each time. Moreover, the result in [4], in test [7], in [11], in test [12] and in test [13] was inactive.

For `CC(=O)OC(C)=O`, the Potency entry in test [1], in test [2], in test [3], in [5] and in test [6] was “inactive” throughout. Moreover, the result in [4], in test [7], in test [14], in test [11], in [15] and in test [12] was inactive. Further, the compound was called inactive in [13].

Take `ON=C1CCCCC1`: the Potency result in test [1], in test [2], in test [3], in test [6] and in test [10] was “inactive” each time. In addition, the call in test [4], in test [7], in [14], in test [11], in test [15] and in [12] was inactive. The result in [13] was inactive. The max response in test [9] is -2.32%.

On to `N#CCc1ccccc1[N+](=O)[O-]`, for which the Potency entry in [1], in [2], in [5], in test [6] and in test [10] was “inactive” throughout. Moreover, the compound was called inactive in test [4], in test [7], in test [11], in test [12] and in test [13]. Besides, in test [9], the max response was 42%.

On to `O=C(O)c1ccc(C(=O)O)cc1`, for which the Potency result in [1], in test [2], in test [3], in [6] and in test [10] was “inactive” throughout. The compound was called inactive in [4], in test [7], in test [11], in [15], in test [12] and in test [13]. Besides, in [8], the activation is 6.51% (inactive) and -2.73% (inactive). For the same compound, in test [9], the max response is 14.5% and 21.9%.

With `NS(=O)(=O)O`, the Potency entry in test [1], in [2], in test [3], in test [5], in test [6] and in [10] was “inactive” each time. Besides, the call in test [4], in [7], in test [14], in test [11], in [15] and in test [12] was inactive. In addition, in [13], the result was inactive. The max response in test [9] was -9.24%.
